Experimental data taken from PubChem BioAssay (NCATS).
Results filed as inconclusive are left out. The source made the active and inactive calls. Calls come from the whole dose curve; as a rule, active = well fitted inhibition curve with a large enough effect; inconclusive = small, poorly fitted or top-dose-only effect; inactive = flat fitted curve, though single readings scatter.

Assays:
Assay in all cases: qHTS profiling for inhibitors of Plasmodium falciparum proliferation (AID 504749); note: nearly all actives have a fitted effect of over 60% in size
CP269 = conditions: P. falciparum in erythrocytes, SYBR Green DNA, 72 h; series mostly up to 28.7 µM
Method in brief: (§1)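 Fluorescence of SYBR Green-bound parasite DNA, read at 485/535 nm, served as the growth measure. Infected erythrocytes were cultured with compound 72 h; artemisinin (0.29 uM) and DMSO wells defined the normalization range.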

CP286 = conditions: P. falciparum in erythrocytes, SYBR Green DNA, 72 h; series mostly up to 28.7 µM
Method in brief: as §1

CP291 = conditions: P. falciparum in erythrocytes, SYBR Green DNA, 72 h; series mostly up to 28.7 µM
Method in brief: as §1

CP297 = conditions: P. falciparum in erythrocytes, SYBR Green DNA, 72 h; series mostly up to 28.7 µM
Method in brief: as §1

CP305 = conditions: P. falciparum in erythrocytes, SYBR Green DNA, 72 h; series mostly up to 28.7 µM
Method in brief: as §1

CP315 = conditions: P. falciparum in erythrocytes, SYBR Green DNA, 72 h; series mostly up to 28.7 µM
Method in brief: as §1

CP325 = conditions: P. falciparum in erythrocytes, SYBR Green DNA, 72 h; series mostly up to 28.7 µM
Method in brief: as §1

CP329 = conditions: P. falciparum in erythrocytes, SYBR Green DNA, 72 h; series mostly up to 28.7 µM
Method in brief: as §1

CP335 = conditions: P. falciparum in erythrocytes, SYBR Green DNA, 72 h
Method in brief: as §1

DFO2036 = conditions: P. falciparum in erythrocytes, SYBR Green DNA, 72 h; series mostly up to 28.7 µM
Method in brief: as §1

Measured: Potency
Potency is the fitted concentration of half-maximal effect.

C=CCNC1=C2C[C@@H](C)C[C@H](OC)[C@H](O)[C@@H](C)/C=C(\C)[C@H](OC(N)=O)[C@@H](OC)/C=C\C=C(/C)C(=O)NC(=CC1=O)C2=O
active: CP269 1.69 µM | CP286 3.55 µM | CP291 4.26 µM | CP297 1.69 µM | CP305 4.78 µM | CP315 3.79 µM | CP325 4.26 µM | CP329 4.26 µM | CP335 1.69 µM | DFO2036 2 µM

CCCOc1ccc2nc(NC(=O)OC)sc2c1
inactive: CP269 | CP286 | CP291 | CP297 | CP305 | CP315 | CP325 | CP329 | DFO2036

COC1C(OC(=O)/C=C/C=C/C=C/C=C/C(=O)O)CCC2(CO2)C1C1(C)OC1CC=C(C)C (stereo not drawn)
active: CP291 8.49 µM | CP315 1.69 µM | CP325 7.57 µM | CP329 0.601 µM
